Measured values from PubChem BioAssay (Tox21).
Results filed as inconclusive are left out. Values without a mark were called inactive. The source made the active and inactive calls. Unless noted, calls follow the shape of the full dose curve.

experiment: Nuclear factor erythroid 2-related factor 2/antioxidant responsive element (Nrf2/ARE) small molecule agonists: qHTS cell viability counter screen in human keratinocytes (AID 1919968; active = well fitted cell-killing curve with a large enough effect in the repeat runs; also: nearly all actives have a fitted effect of over 55% in size); settings: KeratinoSens HaCaT ARE cells viability, CellTiter-Fluor, 24 h; series mostly up to 92.4 µM; activity change, negative = cytotoxicity: at the top concentration
Procedure, shortened: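 KeratinoSens HaCaT cells, 1,500/well, preincubated 5 h, then exposed to compounds in DMSO for 23 h at 37 C/5% CO2. Viability read as CellTiter-Fluor fluorescence after 1 h, in the same wells as the ARE-luciferase read.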
% is scaled to controls: 0 for no effect and ±100 for the full control effect.

| Compound | activity change, negative = cytotoxicity |
| --- | --- |
| CC1(C)C(=O)N(Cl)C(=O)N1Br | 0.849% |
| CCOc1ccc(OCC)c(Cl)c1 | 2.95% |
| c1ccc(-c2nc[nH]c2-c2ccccc2)cc1 | 6.89% [at 42.5 µM] |
| CCOc1ccc2nc(S(N)(=O)=O)sc2c1 | 1.49% [at 42.5 µM] |
| O=C1CC[C@@H](C(=O)O)N1 | 8.52% [at 42.5 µM] |
| CCCCC(CC)C(=O)OCCOCCOCCOCCOC(=O)C(CC)CCCC (stereo unspecified) | 4.76% |
| O=C(O)CNC(=O)CNC(=O)CNC(=O)CSC(=O)c1ccccc1 | -3.03% [at 42.5 µM] |
| CC(O)CC(C)O (stereo unspecified) | 4.7% |
| Clc1sc(Cl)c(Cl)c1Cl | -3.11% |
| C/C=C(\C)C(C)=O | 0.0103% |
| CC1=NN(c2cccc(S(=O)(=O)O)c2)C(=O)C1 | -7.24% |
| C=CCOC(=O)c1ccc(C(=O)OCC=C)c(C(=O)OCC=C)c1 | 4.62% |
| Cc1ccc(N)cc1S(=O)(=O)O | 1.26% |
| CC(C)(CO)[N+](=O)[O-] | 4.47% |
| C[Si](C)(C)O[Si](O)(O)O | -9.14% |
| CC(Cc1ccccc1)(NC(=O)CN)c1ccccc1 (stereo unspecified) | -4.29% [at 42.5 µM] |
| N[C@@H](CCC(=O)O)C(=O)O | 3.11% |
| C=C(C)C1CC=C(C)C(=O)C1 (stereo unspecified) | -0.964% |
| CC(CO)(CO)[N+](=O)[O-] | -0.802% |
| NNC(=O)CP(=O)(c1ccccc1)c1ccccc1 | -3.75% [at 42.5 µM] |
| C=CCCC(=O)O | -3.35% |

experiment: Nuclear factor erythroid 2-related factor 2/antioxidant responsive element (Nrf2/ARE) small molecule agonists: luciferase reporter gene qHTS assay in human keratinocytes (AID 1919969); settings: KeratinoSens HaCaT ARE-luciferase, luminescence, 24 h; series mostly up to 92.4 µM; activity, positive = activation: at the top concentration; also: nearly all actives have a fitted effect of over 35% in size; also: potency is read from the fitted curve at half-maximal effect

| Compound | activity, positive = activation | Potency |
| --- | --- | --- |
| OC[C@H]1O[C@@H]2O[C@H]3[C@H](O)[C@@H](O)[C@@H](O[C@H]4[C@H](O)[C@@H](O)[C@@H](O[C@H]5[C@H](O)[C@@H](O)[C@@H](O[C@H]6[C@H](O)[C@@H](O)[C@@H](O[C@H]7[C@H](O)[C@@H](O)[C@@H](O[C@H]8[C@H](O)[C@@H](O)[C@@H](O[C@H]9[C@H](O)[C@@H](O)[C@@H](O[C@H]1[C@H](O)[C@H]2O)O[C@@H]9CO)O[C@@H]8CO)O[C@@H]7CO)O[C@@H]6CO)O[C@@H]5CO)O[C@@H]4CO)O[C@@H]3CO | -8.34% [at 42.5 µM] | – |
| CCCCCCCCCCCCOC(C)=O | -2.75% | – |
| S=C(S)NCCNC(=S)S | 23.9% | – |
| C=Cc1ccc(C(C)(C)C)cc1 | 0.406% | – |
| CCN[C@H]1C[C@H](C)S(=O)(=O)c2sc(S(N)(=O)=O)cc21 | 0.712% [at 42.5 µM] | – |
| O=c1c2ccccc2oc2ccccc12 | 22.5% | – |
| Nc1ncn([C@H]2C[C@H](O)[C@@H](CO)O2)c(=O)n1 | -0.142% [at 42.5 µM] | – |
| CC(=O)Nc1ccc(S(=O)(=O)Cl)cc1 | -6.82% | – |
| CC(C)(C)C(=O)CCc1ccc(Cl)cc1 | 0.743% | – |
| CC(=O)NNC(C)=O | -2.95% | – |
| O=[N+]([O-])c1ccc(Cl)cc1Cl | 25.9% | – |
| OCC1CC=CCC1 (stereo unspecified) | -1.04% | – |
| C=CCN(CC=C)CC=C | 12.6% | – |
| O=C(Cl)c1c(Cl)cccc1Cl | -4.17% | – |
| NCCCN(CCO)CCO | -6.38% | – |
| CC1=C(C(=O)O)N2C(=O)[C@@H](NC(=O)[C@H](N)C3=CCC=CC3)[C@H]2SC1 | 2.24% [at 42.5 µM] | – |
| C#CC(O)C(CC)CCCC (stereo unspecified) | 13.1% | – |
| C=C1CCC2CC1C2(C)C (stereo unspecified) | -5.57% | – |
| CC(C)CCOCc1ccccc1 | -29.7% | – |
| CC1(C)C(=O)N(Cl)C(=O)N1Br | 7.43% | – |

| Compound | activity, positive = activation | Potency |
| --- | --- | --- |
| CCOc1ccc(OCC)c(Cl)c1 | -9.88% | – |
| c1ccc(-c2nc[nH]c2-c2ccccc2)cc1 | 1.11% [at 42.5 µM] | – |
| CCOc1ccc2nc(S(N)(=O)=O)sc2c1 | – | 6.68 µM (active) |
| O=C1CC[C@@H](C(=O)O)N1 | -7.2% [at 42.5 µM] | – |
| CCCCC(CC)C(=O)OCCOCCOCCOCCOC(=O)C(CC)CCCC (stereo unspecified) | 14% | – |
| O=C(O)CNC(=O)CNC(=O)CNC(=O)CSC(=O)c1ccccc1 | -1.99% [at 42.5 µM] | – |
| CC(O)CC(C)O (stereo unspecified) | 4.3% | – |
| Clc1sc(Cl)c(Cl)c1Cl | 9.41% | – |
| C/C=C(\C)C(C)=O | -1.62% | – |
| CC1=NN(c2cccc(S(=O)(=O)O)c2)C(=O)C1 | -6.83% | – |
| C=CCOC(=O)c1ccc(C(=O)OCC=C)c(C(=O)OCC=C)c1 | -5.92% | – |
| Cc1ccc(N)cc1S(=O)(=O)O | -5.8% | – |
| CC(C)(CO)[N+](=O)[O-] | -4.18% | – |
| C[Si](C)(C)O[Si](O)(O)O | -7.61% | – |
| CC(Cc1ccccc1)(NC(=O)CN)c1ccccc1 (stereo unspecified) | 4.91% [at 42.5 µM] | – |
| N[C@@H](CCC(=O)O)C(=O)O | -1.4% | – |
| C=C(C)C1CC=C(C)C(=O)C1 (stereo unspecified) | -4.6% | – |
| CC(CO)(CO)[N+](=O)[O-] | -4.12% | – |
| NNC(=O)CP(=O)(c1ccccc1)c1ccccc1 | -3.11% [at 42.5 µM] | – |
| C=CCCC(=O)O | -4.77% | – |
